CRFR2-BP ag: agonists of human CRF-binding protein/CRF-R2 receptor complex; HEK293 CRF-R2/CRF-BP, calcium dye fluorescence (FLIPR); percent of saturating CRF peptide response; activation, % at 13.2 µM; 350,000 tested, 0.46% active; AID 588473;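 active = activation of at least 50%, plus an integration ratio under a set limit after plate pattern correction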;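 note: plate controls were neutral control wells without compound for no effect and CRF at EC100 for full effect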
cardiac RTF act: increases calcium sensitivity of human cardiac regulated thin filaments; P19429+P45379; activation, % at 7.2 µM; AID 493008; IANBD-labeled TnC RTF fluorescence at EC20 calcium; 0% EC20 calcium, 100% full calcium; 340,000 tested, 0.24% active;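 active = activation above the mean over all tested compounds plus 3 SD, cut at about 30% in these data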;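 note: rise in fluorescence read as greater calcium sensitivity of cardiac thin filaments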
RTF Ca sens inh: cardiac RTF calcium desensitization. IANBD-labeled cardiac RTF, Ca2+ fluorescence. 340,000 tested, 0.12% active. AID 493244. P19429+P45379. inhibition, % at 7.15 µM;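 active = inhibition above the mean inhibition of all tested compounds plus 3 SD, cut at about 17% in these data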;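 note: assay run at fixed EC70 calcium of 1.6 mM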
CRFR2-BP antag: blocks CRF-induced signaling of the CRF-BP/CRF-R2 complex. 350,000 tested, 0.59% active. HEK293 CRF-R2/CRF-BP, CRF-induced calcium fluorescence. AID 588475. inhibition, % at 11.8 µM;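 active = inhibition of the ligand-induced calcium signal above about 50% at the single tested concentration, limit read from the data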
C-LANA FP: blocks KSHV LANA C-terminal domain binding to DNA. MBP-C-LANA/FAM-LBS DNA binding, fluorescence polarization. inhibition, % at 9 µM. 340,000 tested, 0.078% active;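 active = highest replicate inhibition at or above 60% at 9 µM, even if other replicates fall short; inactive = all replicates below 60% inhibition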;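 note: 0% = neutral control wells and 100% = 4 µM acridine orange control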
Keap1-Nrf2 PPI: inhibitors of human Keap1-Nrf2 protein-protein interaction. Q14145. Keap1 Kelch-Nrf2 peptide fluorescence polarization, 1536-well. inhibition, % at 9.4 µM. 340,000 tested, 0.15% active; in the data active = inhibition above about 12%;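 note: human Keap1 Kelch domain with fluorescein labeled Nrf2 9mer peptide probe; 0% = neutral control wells and 100% = peptide positive control; higher means more block of Keap1 binding to Nrf2 peptide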
Target sequence (Q14145 whole entry, looked up, the tested form may be a part): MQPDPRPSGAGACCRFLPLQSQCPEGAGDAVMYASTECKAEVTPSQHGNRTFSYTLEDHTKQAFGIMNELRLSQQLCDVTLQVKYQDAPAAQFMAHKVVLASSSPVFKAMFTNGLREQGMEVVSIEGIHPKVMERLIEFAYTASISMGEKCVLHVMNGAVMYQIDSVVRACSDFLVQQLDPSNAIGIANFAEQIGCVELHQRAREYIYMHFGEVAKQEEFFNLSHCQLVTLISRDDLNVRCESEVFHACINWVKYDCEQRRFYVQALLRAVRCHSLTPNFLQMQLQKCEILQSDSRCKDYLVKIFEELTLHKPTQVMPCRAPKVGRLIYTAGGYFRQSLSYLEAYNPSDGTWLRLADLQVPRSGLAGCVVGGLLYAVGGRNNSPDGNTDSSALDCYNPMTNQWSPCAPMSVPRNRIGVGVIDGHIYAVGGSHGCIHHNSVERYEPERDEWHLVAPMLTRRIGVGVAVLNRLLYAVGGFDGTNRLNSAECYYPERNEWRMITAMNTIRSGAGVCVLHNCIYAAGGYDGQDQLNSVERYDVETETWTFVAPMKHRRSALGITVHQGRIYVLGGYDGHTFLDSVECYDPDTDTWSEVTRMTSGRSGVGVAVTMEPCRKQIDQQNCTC
The depositor's hits bear a star. This is a sample that favours compounds with a hit; in the whole collection about 1.3% have one here.

Results for CCCNS(=O)(=O)c1cccc(C(=O)NC2CCCc3ccccc32)c1 (centres undefined) ?
CRFR2-BP ag: -1; cardiac RTF act: -2; RTF Ca sens inh: -7; CRFR2-BP antag: 52*; C-LANA FP: 1; Keap1-Nrf2 PPI: -9

How did Cc1ccc(NC(=O)CC2SC(=O)N(c3ccccc3)C2=O)cc1 (centres undefined) do in these assays?
CRFR2-BP ag: 2; cardiac RTF act: 5; RTF Ca sens inh: -10; CRFR2-BP antag: 89*; C-LANA FP: 2; Keap1-Nrf2 PPI: -2

Results for CC(/C=C1\SC(=S)N(CCCC(=O)Nc2ccc(C(=O)O)cc2)C1=O)=C\c1ccccc1 ?
CRFR2-BP ag: 2; cardiac RTF act: -2; RTF Ca sens inh: -3; CRFR2-BP antag: 30; C-LANA FP: 85*; Keap1-Nrf2 PPI: -3

Results for N#C/C(=C(/O)COc1ccc(Cl)cc1)c1nc2ccccc2s1 ?
CRFR2-BP ag: 70*; cardiac RTF act: -4; RTF Ca sens inh: -5; CRFR2-BP antag: 72*; C-LANA FP: 0; Keap1-Nrf2 PPI: 4

Results for C(=N\N1CCN(c2ccccn2)CC1)/c1ccco1 ?
CRFR2-BP ag: 0; cardiac RTF act: -1; RTF Ca sens inh: -1; CRFR2-BP antag: 27; C-LANA FP: 0; Keap1-Nrf2 PPI: -3

How did COc1cc(C2C(C#N)=C(N)Oc3cc(O)ccc32)cc2c1OCO2 (centres undefined) do in these assays?
CRFR2-BP ag: 10; cardiac RTF act: -5; RTF Ca sens inh: -9; CRFR2-BP antag: -9; C-LANA FP: -1; Keap1-Nrf2 PPI: 2

Results for COc1ccc(NC(=O)c2cc(-c3ccccc3OC)on2)cc1 ?
CRFR2-BP ag: 0; cardiac RTF act: -2; RTF Ca sens inh: 1; CRFR2-BP antag: 54*; C-LANA FP: -2; Keap1-Nrf2 PPI: -2

How did O=C(NCCN1C(=O)S/C(=C\c2ccc(F)cc2)C1=O)C1CCN(S(=O)(=O)c2cccs2)CC1 do in these assays?
CRFR2-BP ag: -1; cardiac RTF act: 3; RTF Ca sens inh: 0; CRFR2-BP antag: -2; C-LANA FP: 3; Keap1-Nrf2 PPI: -2

How did CC(=O)NC1=NN(C(C)=O)C(C)(c2ccccn2)S1 (centres undefined) do in these assays?
CRFR2-BP ag: 7; cardiac RTF act: -3; RTF Ca sens inh: 6; CRFR2-BP antag: 52*; C-LANA FP: 1; Keap1-Nrf2 PPI: 3

Results for Cc1ccccc1N(CC(=O)N1CCN(c2ccccc2)CC1)S(C)(=O)=O ?
CRFR2-BP ag: 0; cardiac RTF act: -4; RTF Ca sens inh: -1; CRFR2-BP antag: 3; C-LANA FP: 2; Keap1-Nrf2 PPI: -3

How did Cc1ccc(C(C)C)c2c1C(c1ccc3c(c1)OCO3)CC(=O)O2 (centres undefined) do in these assays?
CRFR2-BP ag: 66*; cardiac RTF act: -2; RTF Ca sens inh: -2; CRFR2-BP antag: -8; C-LANA FP: 1; Keap1-Nrf2 PPI: 1

What do the screens show for `O=C1c2cccc3c(O)ccc(c23)C(=O)N1Cc1ccccc1`?
CRFR2-BP ag: 248; cardiac RTF act: 957*; RTF Ca sens inh: inactive; CRFR2-BP antag: -196; C-LANA FP: 92*; Keap1-Nrf2 PPI: 7

Results for Brc1ccc(CNCC2CCCO2)cc1 (centres undefined) ?
CRFR2-BP ag: 1; cardiac RTF act: -2; RTF Ca sens inh: 4; CRFR2-BP antag: 9; C-LANA FP: 1; Keap1-Nrf2 PPI: 0

What do the screens show for `O=[N+]([O-])c1ccc(NC(=S)NCCc2ccc(F)cc2)cc1`?
CRFR2-BP ag: 29; cardiac RTF act: 0; RTF Ca sens inh: -6; CRFR2-BP antag: 54*; C-LANA FP: -3; Keap1-Nrf2 PPI: -1

Results for Cc1noc(C)c1S(=O)(=O)N1CCC(C(=O)N2CCN(c3ccccc3Cl)CC2)CC1 ?
CRFR2-BP ag: 0; cardiac RTF act: -6; RTF Ca sens inh: 2; CRFR2-BP antag: 4; C-LANA FP: 2; Keap1-Nrf2 PPI: 3

How did C=COCCn1c(-c2nonc2N)nc2ccccc21 do in these assays?
CRFR2-BP ag: 2; cardiac RTF act: -2; RTF Ca sens inh: -5; CRFR2-BP antag: 9; C-LANA FP: -1; Keap1-Nrf2 PPI: -1

How did CC(=O)Nc1sc2c(c1-c1nc3ccccc3s1)CN(C(C)C)CC2 do in these assays?
CRFR2-BP ag: 94*; cardiac RTF act: 16; RTF Ca sens inh: -2; CRFR2-BP antag: -49; C-LANA FP: 10; Keap1-Nrf2 PPI: -8

Results for Cc1c(C(c2ccc(N(C)C)cc2)c2c(C)n(C)n(-c3ccccc3)c2=O)c(=O)n(-c2ccccc2)n1C ?
CRFR2-BP ag: -7; cardiac RTF act: -2; RTF Ca sens inh: 8; CRFR2-BP antag: 54*; C-LANA FP: -1; Keap1-Nrf2 PPI: -1

How did C=CC[n+]1c(/C=C2\C=Cc3cc(C)ccc3N2CC)ccc2ccccc21 do in these assays?
CRFR2-BP ag: 0; cardiac RTF act: -5; RTF Ca sens inh: -5; CRFR2-BP antag: 6; C-LANA FP: -14; Keap1-Nrf2 PPI: -7

How did COC(=O)c1cn(CC(=O)Nc2ccc(OC)cc2)c2ccccc12 do in these assays?
CRFR2-BP ag: 0; cardiac RTF act: -2; RTF Ca sens inh: 1; CRFR2-BP antag: 0; C-LANA FP: -2; Keap1-Nrf2 PPI: -4

What do the screens show for `CN(C)c1ccc(/C=C2\N=C(C(C)(C)C)OC2=O)cc1`?
CRFR2-BP ag: 22; cardiac RTF act: 30*; RTF Ca sens inh: -14; CRFR2-BP antag: -31; C-LANA FP: 7; Keap1-Nrf2 PPI: 3

How did CCCCCn1c(=O)c(F)cn(Cc2ccc(OC)c([N+](=O)[O-])c2)c1=O do in these assays?
CRFR2-BP ag: 0; cardiac RTF act: 2; RTF Ca sens inh: 5; CRFR2-BP antag: 6; C-LANA FP: -1; Keap1-Nrf2 PPI: -3

What do the screens show for `CN(C)c1ccc(/C=C2\CCC/C(=C\c3ccccc3)C2=O)cc1`?
CRFR2-BP ag: 31; cardiac RTF act: 84*; RTF Ca sens inh: -87; CRFR2-BP antag: -69; C-LANA FP: 1; Keap1-Nrf2 PPI: 3

Results for CCOC(=O)CSC1=C(C#N)C(c2ccc(F)cc2)C(C(C)=O)=C(C)N1 (centres undefined) ?
CRFR2-BP ag: 0; cardiac RTF act: -5; RTF Ca sens inh: -10; CRFR2-BP antag: 5; C-LANA FP: 0; Keap1-Nrf2 PPI: -2

What do the screens show for `COC(=O)c1cc(OC)c(OC)cc1NC(=O)c1c(-c2ccccc2Cl)noc1C`?
CRFR2-BP ag: 0; cardiac RTF act: -5; RTF Ca sens inh: -4; CRFR2-BP antag: 63*; C-LANA FP: -1; Keap1-Nrf2 PPI: 0

What do the screens show for `CCN1C(Nc2ccccc2)=NC[C@@H]1CC(C)C`?
CRFR2-BP ag: 1; cardiac RTF act: 7; RTF Ca sens inh: 2; CRFR2-BP antag: -3; C-LANA FP: 3; Keap1-Nrf2 PPI: 4

Results for O=C(Cn1c(=O)[nH]c2sc3c(c2c1=O)CCCC3)NCC1CCCO1 (centres undefined) ?
CRFR2-BP ag: 0; cardiac RTF act: 6; RTF Ca sens inh: 9; CRFR2-BP antag: -11; C-LANA FP: 1; Keap1-Nrf2 PPI: -2
